Bioassay records as filed in PubChem BioAssay.
IDE cell activ: activators of human insulin-degrading enzyme in cells; hit rate 0.073% among 340,000; activation, % at 5.96 µM; P14735; AID 493087; HEK cells, FAbeta-B cleavage, fluorescence polarization; 0% vehicle, 100% cell-free pure enzyme wells;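 active = activation above the mean of all tested compounds plus 3 SD, set per screening campaign, cut at about 17% in these data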
PP1 inh: blocks human PP1-alpha phosphatase, a PP5 counter-screen | AID 2235 | hit rate 0.9% among 320,000 | inhibition, % at 6.7 µM | purified PP1alpha, OMFP fluorescence | P62136;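 active = inhibition above the mean inhibition of all tested compounds plus 3 SD, computed separately for each screening campaign, cut at about 15% in these data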
PP5 primary: blocks human protein phosphatase 5 activity; inhibition, % at 6.7 µM; P53041; AID 1987; hit rate 0.18% among 320,000; purified PP5c, OMFP substrate fluorescence;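 active = inhibition above the campaign's mean inhibition across all tested compounds plus 3 SD, cut at about 9.5% in these data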
Target sequence (P53041 whole entry, looked up): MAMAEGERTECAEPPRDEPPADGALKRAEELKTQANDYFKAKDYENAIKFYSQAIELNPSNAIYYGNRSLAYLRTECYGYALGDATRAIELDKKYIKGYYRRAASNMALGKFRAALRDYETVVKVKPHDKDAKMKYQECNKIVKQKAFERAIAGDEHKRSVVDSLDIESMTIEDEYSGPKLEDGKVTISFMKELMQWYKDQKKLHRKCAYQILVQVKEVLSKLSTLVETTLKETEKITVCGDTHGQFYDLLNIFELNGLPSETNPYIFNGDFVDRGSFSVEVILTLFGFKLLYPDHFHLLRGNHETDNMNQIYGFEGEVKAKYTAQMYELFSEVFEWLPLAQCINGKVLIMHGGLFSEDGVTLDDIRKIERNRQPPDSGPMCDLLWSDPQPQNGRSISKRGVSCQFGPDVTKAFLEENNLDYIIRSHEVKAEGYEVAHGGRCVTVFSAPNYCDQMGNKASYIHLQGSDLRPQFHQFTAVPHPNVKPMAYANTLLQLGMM
SKKanGAS inh: SKKanGAS growth inhibition | S. pyogenes SKKanGAS, kanamycin growth, BacTiter-Glo, 6 h | inhibition, % at 7.5 µM | hit rate 1.3% among 300,000;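 active = mean replicate score, as percent of positive control median, at least 50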;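 note: strain carries kanamycin resistance gene driven by streptokinase promoter and grows in 40 µg/ml kanamycin; loss of luminescence reflects streptokinase promoter inhibition or plain growth inhibition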
Exocytosis inh: blocks lytic granule exocytosis; AID 651702; TALL-104 LAMP-1 surface exposure, flow cytometry; cells stimulated with thapsigargin and PMA; inhibition, % at 10 µM; hit rate 0.66% among 360,000;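 active = inhibition above about 55%, limit read from the data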
IDE cell inh: inhibitors of human insulin-degrading enzyme in cells. P14735. HEK cells, FAbetaB cleavage, fluorescence polarization. inhibition, % at 5.59 µM. hit rate 0.41% among 320,000;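 active = percent inhibition above the average of all tested compounds plus 3 SD, set per screening campaign, cut at about 16% in these data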;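 note: IDE supplied by intact live HEK cells; FP after avidin binding of uncleaved biotin substrate so inhibition keeps polarization high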
Granule exo CP1: blocks lytic granule exocytosis | shares compounds with Exocytosis inh | TALL-104 cells, LAMP-1 externalization, flow cytometry; stimulated with PMA plus thapsigargin | inhibition, % at 10 µM | hit rate 11% among 1,500; in the data active = inhibition above about 60%
Numbers stand for hits; - = inactive; . = no result shown; ! = not confirmed by another sample. A selection: hits, their analogues and other compounds. The true share with any hit is near 2.8%.

SMILES	IDE cell activ	PP1 inh	PP5 primary	SKKanGAS inh	Exocytosis inh	IDE cell inh	Granule exo CP1
CCCCN(Cc1ccccc1)C1CCN(Cc2ccccc2)CC1	-	-	-	-	68.4	-	-
COC(=O)c1ccc(CCc2cc(O)ccc2O)cc1	-	.	.	.	-	.	.
COCCn1c(SCC(=O)Nc2ccccc2OC)nc2c(oc3ccccc32)c1=O	-	-	-	-	64.6	-	-
COc1ccc(Oc2nc(SC)nc3ccsc23)cc1	-	-	-	-	-	-	.
CCOc1ccc(CCNC(=O)CN2C(=O)CCSc3ccccc32)cc1OCC	-	-	-	-	96	-	-
O=C(CN1C(=O)c2ccccc2S1(=O)=O)NCCSCc1c(F)cccc1Cl	-	-	-	-	-	-	.
O=C(Cn1sc2ccccc2c1=O)NC12CC3CC(CC(C3)C1)C2	-	-	-	89	104	58	100
CCCCC[C@H](C)N1C[C@H](COCc2ccccc2)Oc2cc(N3CC[C@@H](N(C)C)C3)ccc2S1(=O)=O	.	.	.	.	63.6	.	-
Fc1ccc(CNCCC(Cc2ccccc2)c2ccco2)cc1 (stereo not given)	-	-	-	-	78.5	-	-
Cc1ccc2sc(N(CCCN(C)C)C(=O)c3ccc(S(=O)(=O)N(C)C4CCCCC4)cc3)nc2c1C	-	-	-	-	62	-	-
Oc1ccccc1C1CC(c2cccs2)=NC(c2cccc(Br)c2)N1 (stereo not given)	-	-	-	-	69	-	-
O=C(NCc1nnnn1-c1ccc(F)c(F)c1)c1cc2ccccc2o1	-	-	-	-	-	-	.
COC(=O)c1cccc(CSc2nc(-c3ccccc3)c(C#N)c(=O)[nH]2)c1	-	-	-	-	-	-	.
O=C(N/N=C/c1cc([N+](=O)[O-])ccc1O)C12CC3CC(CC(C3)C1)C2	-	-	-	-	-	-	.
CC(C)(C)C(=O)NC(=O)Nc1ccccc1C(F)(F)F	-	-	-	-	109.4	-	-
COc1ccccc1CCNC(=O)Cn1ccc2cc(S(=O)(=O)N3CCC(C)CC3)ccc21	-	-	-	-	60	-	-
O=C1C=CC(=O)N1N(c1ccccc1)c1ccccc1	-	-	-	-	78.1	-	104.3
O=C(O)CC1(CC(=O)NCc2cc(F)cc3c2OCOC3)CCCCC1	-	-	-	-	-	-	.
Cc1cc(C)cc(NCc2cc(=O)oc3cc(-c4ccccc4)c(O)cc23)c1	-	-	-	-	-	-	.
COc1ccc(/C=C/C(=O)OCC(=O)NC2CCCC2)c(OC)c1	-	-	-	.	-	-	.
Cn1nc(-c2ccccc2)c(C(O)c2ccc(Cl)cc2)c1Cl (stereo not given)	-	-	-	-	-	-	.
CC(O)(CC(=O)CC(=O)c1ccccc1)c1ccccc1 (stereo not given)	-	.	.	.	-	.	.
C=C1c2cccc(O)c2C(=O)C2C(=O)[C@]3(O)C(=O)C(C(N)=O)C(=O)[C@@H](N(C)C)[C@@H]3[C@@H](O)[C@H]12 (stereo not given in full)	-	.	.	.	-	-	.
COc1cc(CO)ccc1OCC(=O)N1CCc2ccccc21	-	-	-	-	-	-	.
O=C(O)/C=C/c1ccc([N+](=O)[O-])o1	-	-	-	-	-	-	.
SMILES	IDE cell activ	PP1 inh	PP5 primary	SKKanGAS inh	Exocytosis inh	IDE cell inh	Granule exo CP1
Cc1cc(C)c(C)c(S(=O)(=O)Nc2cccc(-n3cnnn3)c2)c1C	-	-	-	-	60	-	-
COc1cccc(-c2nc(NC3CCCC3)c3ccccc3n2)c1O	-	-	-	55	78	-	-
Clc1ccc(CSc2nnnn2-c2ccc3c(c2)OCO3)c(Cl)c1	-	-	-	-	-	-	.
COc1ccc2nc(C)cc(N3CCN(c4ccccc4)CC3)c2c1	-	-	-	-	64.6	-	-
Oc1cc(Br)ccc1C=Nc1ccc(N2CCCCC2)cc1	-	-	-	-	65	-	-
CCC1CCCCN1CCCNC(=O)c1ccc2c(c1)N(Cc1ccc(F)cc1)C(=O)c1ccccc1S2=O (stereo not given)	-	-	-	-	61	-	-
COc1ccc(/C=N/n2c(C)nc3sc(C)c(C)c3c2=O)cc1	.	-	-	-	-	-	.
Cc1ccc(C(=O)N/C(=C\c2ccc(-c3ccc(Br)cc3)o2)C(=O)NCCCN(C)C)cc1	-	-	-	-	75	-	99
CCn1cc(CN2CCC(n3nccc3NC(=O)C3CCCC3)CC2)cn1	-	-	-	-	-	-	.
Cc1cc(=O)oc2cc(OCC(=O)OCC(=O)Nc3c(C)n(C)n(-c4ccccc4)c3=O)ccc12	-	-	-	-	-	-	.
Oc1ccccc1CN1CCCC(N2CCN(c3cccc(C(F)(F)F)c3)CC2)C1 (stereo not given)	-	-	-	-	68	-	-
CCOC(=O)Cn1c(=O)oc2cc(S(=O)(=O)N(C)c3ccc(OC)cc3)ccc21	-	-	-	-	59	-	-
O=C(c1cc(COc2cccc(C(F)(F)F)c2)on1)N1CCC(Oc2cccnc2)CC1	-	-	-	-	-	-	.
CCc1cccc(C)c1NC(=O)c1cccc(N(C)C)c1	-	-	-	-	70	-	-
CCCN(CCC)CC(O)Cn1cc(/C=C/C(=O)c2cccs2)c2ccccc21 (stereo not given)	-	-	-	-	-	-	.
c1ccc(CN2CCCC3(CCCN(Cc4nc(CC5CC5)no4)C3)C2)cc1 (stereo not given)	-	-	-	-	-	-	.
CCOC(=O)Cn1ccc2cc(S(=O)(=O)N3CCCC3)ccc21	.	.	.	.	-	.	.
CC1(NC(=O)Cc2c(F)cccc2Cl)CCS(=O)(=O)C1 (stereo not given)	-	.	.	.	-	-	.
CCCCN(CCCNC(=O)CN1C(=O)COc2ccc(S(=O)(=O)N3CCC(C)CC3)cc21)Cc1ccccc1	-	-	-	-	60	-	-
Cc1oc2c(C)c3oc(=O)c(CCC(=O)N4C[C@H]5C[C@@H](C4)c4cccc(=O)n4C5)c(C)c3cc2c1C	-	-	-	-	-	-	.
Cc1nn(-c2ccccc2)c(Cl)c1/C=N/NC(N)=O	-	-	-	-	-	-	.
Cc1ccccc1CN1CCc2cc([N+](=O)[O-])ccc21	-	-	-	-	115	-	-
CCCCC[C@@H](C)N1C[C@H](COCc2ccccc2)Oc2cc(N3CC[C@@H](N(C)C)C3)ccc2S1(=O)=O	.	.	.	.	74.4	.	72.0
O=C(c1ccco1)N1CCN(c2nc3ccccc3n3nnnc23)CC1	-	-	-	.	56	-	-
COc1ccc(Nc2nc(N3CCN(S(C)(=O)=O)CC3)nc3ccccc23)c(OC)c1	-	-	-	-	-	-	.
CC(=O)N1CCN(S(=O)(=O)c2cccc(C(=O)NCCC3=CCCCC3)c2)CC1	-	-	-	-	67	-	-
Cc1nc2nc(C)c(C)nc2nc1C	.	.	.	.	-	.	.
